Test results: the supplement of paper PMC10849652
The full data set covers some 7,900 targets. This sample favours those with a hit. About 0.6% of all pairs of compound and target were hits. Values without a mark were called inactive.

Assays:
Experiment in all cases: log2 fold change, soluble protein after heating vs DMSO (PISA); higher = thermal stabilisation; K562 cells, 10 uM, 30 min; active = over 0.2 and 3.5 SD of the protein, either way, in both replicates (recomputed)
[1] = compound: CC[C@@H]1C(=O)N(C)c2cnc(Nc3ccc(C(=O)NC4CCN(C)CC4)cc3OC)nc2N1C1CCCC1
Procedure, shortened: (§1)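 K562 cells at 2×10^6 cells/mL were treated for 30 min with 10 μM compound, and aliquots were heated for 3 min over 48°C-58°C before pooling. Extraction used PBS with 0.5% NP-40 at 4°C, and soluble protein was the supernatant after 21,000xg for 90 min, measured by TMTpro 16plex LC-MS/MS with channel sums equalised. Thermal stability values, relative to control samples and from duplicates, are log2 fold changes.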

volasertib = compound: CC[C@@H]1C(=O)N(C)c2cnc(Nc3ccc(C(=O)N[C@H]4CC[C@H](N5CCN(CC6CC6)CC5)CC4)cc3OC)nc2N1C(C)C [volasertib]
Procedure, shortened: as §1

[2] = compound: CC[C@H](C)N1C=C(C2=C(C=C(C=C21)C3=CN=C(C=C3)N4CCNCC4)C(=O)NCC5=C(C=C(NC5=O)C)C)C
Procedure, shortened: as §1

epoxomicin = compound: CC[C@H](C)[C@@H](C(=O)N[C@@H]([C@@H](C)O)C(=O)N[C@@H](CC(C)C)C(=O)[C@]1(CO1)C)NC(=O)[C@H]([C@@H](C)CC)N(C)C(=O)C [epoxomicin]
Procedure, shortened: as §1

[3] = compound: CCn1c(C(=O)N(C2CC2)C2CC2)cc2c3c(ncn3C)c(Nc3cc(C)n(C)n3)nc21
Procedure, shortened: as §1

[4] = compound: CCn1cc(-c2ccnc3[nH]c(-c4cccc(CN(C)C)c4)cc23)c(-c2ccc(NC(=O)N(C)C)cc2)n1
Procedure, shortened: as §1

[5] = compound: CN(C)CC(=O)Nc1ccc2[nH]c(=O)c3ccccc3c2c1
Procedure, shortened: as §1

rosiglitazone = compound: CN(CCOC1=CC=C(C=C1)C[C@H]2C(=O)NC(=O)S2)C3=CC=CC=N3 (racemic) [rosiglitazone]
Procedure, shortened: as §1

[6] = compound: CN1C2=C(C3=C1C(=O)N(N=C3)CC4=CC(=CC=C4)N)SC(=C2)S(=O)C
Procedure, shortened: as §1

[7] = compound: CN1CCC(CNc2ccc3ncc(-c4cccc(OC(F)(F)F)c4)n3n2)CC1
Procedure, shortened: as §1

Sequence of UniProt Q9NVH2 (Q9NVH2 whole entry, looked up): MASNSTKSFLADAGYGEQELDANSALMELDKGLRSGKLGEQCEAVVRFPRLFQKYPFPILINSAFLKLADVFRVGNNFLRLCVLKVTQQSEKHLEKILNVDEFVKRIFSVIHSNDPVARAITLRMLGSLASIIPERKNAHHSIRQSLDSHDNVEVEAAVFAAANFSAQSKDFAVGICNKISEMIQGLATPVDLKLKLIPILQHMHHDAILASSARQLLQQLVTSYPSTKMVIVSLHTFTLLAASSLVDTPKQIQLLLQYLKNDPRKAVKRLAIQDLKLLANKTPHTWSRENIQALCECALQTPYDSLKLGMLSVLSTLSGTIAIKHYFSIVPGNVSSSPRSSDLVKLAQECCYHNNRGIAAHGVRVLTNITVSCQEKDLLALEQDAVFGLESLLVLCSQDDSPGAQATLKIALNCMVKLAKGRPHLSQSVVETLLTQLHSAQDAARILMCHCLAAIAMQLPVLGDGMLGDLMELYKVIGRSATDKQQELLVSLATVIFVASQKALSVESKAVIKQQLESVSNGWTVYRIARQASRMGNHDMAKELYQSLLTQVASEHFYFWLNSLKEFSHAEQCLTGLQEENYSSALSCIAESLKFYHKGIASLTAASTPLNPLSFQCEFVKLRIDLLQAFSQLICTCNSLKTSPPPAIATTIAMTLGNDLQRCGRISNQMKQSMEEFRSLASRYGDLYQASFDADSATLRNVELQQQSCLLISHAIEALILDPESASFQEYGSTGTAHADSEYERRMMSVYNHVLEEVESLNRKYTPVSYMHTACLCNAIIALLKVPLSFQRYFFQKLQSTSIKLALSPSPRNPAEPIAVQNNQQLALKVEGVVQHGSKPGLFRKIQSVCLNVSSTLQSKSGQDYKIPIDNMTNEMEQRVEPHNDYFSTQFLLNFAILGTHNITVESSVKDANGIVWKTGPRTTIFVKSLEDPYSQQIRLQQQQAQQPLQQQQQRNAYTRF
Sequence of UniProt O43318 (O43318 whole entry, looked up): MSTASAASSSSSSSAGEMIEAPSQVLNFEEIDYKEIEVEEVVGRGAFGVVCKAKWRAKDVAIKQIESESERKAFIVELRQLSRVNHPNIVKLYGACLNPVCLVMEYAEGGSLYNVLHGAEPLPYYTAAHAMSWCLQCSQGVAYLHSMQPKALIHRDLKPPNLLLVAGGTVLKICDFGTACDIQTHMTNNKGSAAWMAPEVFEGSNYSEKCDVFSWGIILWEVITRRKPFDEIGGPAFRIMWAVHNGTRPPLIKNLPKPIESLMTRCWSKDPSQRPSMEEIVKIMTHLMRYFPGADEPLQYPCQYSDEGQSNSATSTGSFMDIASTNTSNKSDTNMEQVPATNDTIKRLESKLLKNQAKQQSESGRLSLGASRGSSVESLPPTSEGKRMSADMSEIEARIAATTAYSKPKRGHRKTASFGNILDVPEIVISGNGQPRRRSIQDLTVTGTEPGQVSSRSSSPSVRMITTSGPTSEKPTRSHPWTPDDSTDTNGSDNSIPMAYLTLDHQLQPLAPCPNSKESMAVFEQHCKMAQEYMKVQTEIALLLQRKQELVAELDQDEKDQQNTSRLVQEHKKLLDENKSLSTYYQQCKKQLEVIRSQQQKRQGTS
Sequence of UniProt Q8TBB5 (Q8TBB5 whole entry, looked up): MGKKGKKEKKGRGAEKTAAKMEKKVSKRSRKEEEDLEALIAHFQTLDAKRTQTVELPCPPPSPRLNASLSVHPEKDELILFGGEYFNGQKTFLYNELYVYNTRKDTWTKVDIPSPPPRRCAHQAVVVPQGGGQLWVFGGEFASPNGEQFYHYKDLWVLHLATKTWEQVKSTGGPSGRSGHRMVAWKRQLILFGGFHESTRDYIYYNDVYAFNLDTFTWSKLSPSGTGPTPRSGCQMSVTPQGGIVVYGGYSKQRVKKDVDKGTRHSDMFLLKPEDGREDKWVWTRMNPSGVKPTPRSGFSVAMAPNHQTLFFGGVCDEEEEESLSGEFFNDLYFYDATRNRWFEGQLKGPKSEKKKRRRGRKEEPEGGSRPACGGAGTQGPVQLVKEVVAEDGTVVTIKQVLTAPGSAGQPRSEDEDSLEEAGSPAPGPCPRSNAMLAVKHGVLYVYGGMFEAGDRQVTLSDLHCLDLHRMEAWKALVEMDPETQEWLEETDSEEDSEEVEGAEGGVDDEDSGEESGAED
Sequence of UniProt Q9UGP4 (Q9UGP4 whole entry, looked up): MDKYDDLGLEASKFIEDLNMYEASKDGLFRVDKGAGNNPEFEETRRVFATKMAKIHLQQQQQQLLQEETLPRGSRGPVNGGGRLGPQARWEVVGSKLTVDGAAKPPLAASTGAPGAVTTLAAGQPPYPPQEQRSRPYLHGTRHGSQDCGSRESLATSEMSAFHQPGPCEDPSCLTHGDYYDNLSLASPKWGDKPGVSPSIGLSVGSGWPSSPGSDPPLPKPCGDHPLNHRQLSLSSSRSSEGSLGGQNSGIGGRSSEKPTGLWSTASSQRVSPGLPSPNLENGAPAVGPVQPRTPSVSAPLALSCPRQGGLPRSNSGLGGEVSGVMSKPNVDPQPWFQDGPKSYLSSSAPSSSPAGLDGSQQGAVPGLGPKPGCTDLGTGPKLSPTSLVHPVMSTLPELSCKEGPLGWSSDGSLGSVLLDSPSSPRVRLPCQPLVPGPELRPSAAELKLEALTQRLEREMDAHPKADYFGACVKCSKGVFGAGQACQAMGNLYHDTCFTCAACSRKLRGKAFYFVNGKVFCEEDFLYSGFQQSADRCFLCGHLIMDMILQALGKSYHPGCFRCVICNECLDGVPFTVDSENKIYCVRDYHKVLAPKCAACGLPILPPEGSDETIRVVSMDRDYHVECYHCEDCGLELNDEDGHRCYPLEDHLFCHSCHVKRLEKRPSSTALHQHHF
Sequence of UniProt Q8WWC4 (Q8WWC4 whole entry, looked up): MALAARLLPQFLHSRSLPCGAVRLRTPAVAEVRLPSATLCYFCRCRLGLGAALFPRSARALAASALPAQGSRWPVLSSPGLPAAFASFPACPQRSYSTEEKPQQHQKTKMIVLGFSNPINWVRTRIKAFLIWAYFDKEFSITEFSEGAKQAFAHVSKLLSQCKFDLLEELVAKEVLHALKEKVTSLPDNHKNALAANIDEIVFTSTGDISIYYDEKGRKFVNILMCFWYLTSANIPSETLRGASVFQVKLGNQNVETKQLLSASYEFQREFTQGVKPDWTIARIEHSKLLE
Sequence of UniProt Q16644 (Q16644 whole entry, looked up): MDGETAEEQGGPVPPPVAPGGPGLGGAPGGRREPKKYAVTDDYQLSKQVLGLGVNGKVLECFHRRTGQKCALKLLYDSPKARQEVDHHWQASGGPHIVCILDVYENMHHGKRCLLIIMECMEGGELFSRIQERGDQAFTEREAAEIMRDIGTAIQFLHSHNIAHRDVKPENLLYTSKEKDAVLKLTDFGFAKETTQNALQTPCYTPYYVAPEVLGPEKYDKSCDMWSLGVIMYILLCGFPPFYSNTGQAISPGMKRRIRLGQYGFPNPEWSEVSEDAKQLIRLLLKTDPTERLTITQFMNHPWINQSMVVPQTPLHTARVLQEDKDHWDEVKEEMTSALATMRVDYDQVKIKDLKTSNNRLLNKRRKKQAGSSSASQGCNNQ
Sequence of UniProt Q8IWA4 (Q8IWA4 whole entry, looked up): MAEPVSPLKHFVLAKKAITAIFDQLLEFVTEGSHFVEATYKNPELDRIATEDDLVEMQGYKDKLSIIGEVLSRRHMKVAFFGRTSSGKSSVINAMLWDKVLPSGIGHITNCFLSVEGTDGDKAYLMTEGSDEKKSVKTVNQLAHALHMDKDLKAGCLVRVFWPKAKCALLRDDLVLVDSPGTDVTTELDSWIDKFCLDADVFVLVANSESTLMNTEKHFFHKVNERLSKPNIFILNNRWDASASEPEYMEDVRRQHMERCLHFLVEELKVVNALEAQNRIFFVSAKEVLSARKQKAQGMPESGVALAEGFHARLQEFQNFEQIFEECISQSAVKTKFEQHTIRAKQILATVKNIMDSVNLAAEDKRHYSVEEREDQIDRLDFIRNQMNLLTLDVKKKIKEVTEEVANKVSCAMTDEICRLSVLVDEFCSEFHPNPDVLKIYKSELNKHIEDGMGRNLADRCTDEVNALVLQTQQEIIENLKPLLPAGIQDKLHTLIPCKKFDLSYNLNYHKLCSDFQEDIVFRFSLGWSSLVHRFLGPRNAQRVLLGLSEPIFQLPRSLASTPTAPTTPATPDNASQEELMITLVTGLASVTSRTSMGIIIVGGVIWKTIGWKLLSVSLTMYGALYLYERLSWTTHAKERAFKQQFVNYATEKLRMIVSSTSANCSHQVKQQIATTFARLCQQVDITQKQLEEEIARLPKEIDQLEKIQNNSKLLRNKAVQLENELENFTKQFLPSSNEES
Sequence of UniProt Q8NC56 (Q8NC56 whole entry, looked up): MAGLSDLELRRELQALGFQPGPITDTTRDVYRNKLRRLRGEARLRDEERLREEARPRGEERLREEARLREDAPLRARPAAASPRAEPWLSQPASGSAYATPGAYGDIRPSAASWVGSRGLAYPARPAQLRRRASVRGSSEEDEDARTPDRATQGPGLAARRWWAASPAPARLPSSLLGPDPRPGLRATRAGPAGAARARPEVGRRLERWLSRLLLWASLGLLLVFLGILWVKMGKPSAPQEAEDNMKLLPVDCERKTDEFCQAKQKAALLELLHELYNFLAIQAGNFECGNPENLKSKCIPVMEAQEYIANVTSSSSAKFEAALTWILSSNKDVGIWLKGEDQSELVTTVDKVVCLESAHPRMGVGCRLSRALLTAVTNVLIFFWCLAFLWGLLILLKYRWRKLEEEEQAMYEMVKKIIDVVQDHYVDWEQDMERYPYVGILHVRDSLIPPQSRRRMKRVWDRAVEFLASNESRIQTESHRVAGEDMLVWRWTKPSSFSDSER
Sequence of UniProt P22692 (P22692 whole entry, looked up): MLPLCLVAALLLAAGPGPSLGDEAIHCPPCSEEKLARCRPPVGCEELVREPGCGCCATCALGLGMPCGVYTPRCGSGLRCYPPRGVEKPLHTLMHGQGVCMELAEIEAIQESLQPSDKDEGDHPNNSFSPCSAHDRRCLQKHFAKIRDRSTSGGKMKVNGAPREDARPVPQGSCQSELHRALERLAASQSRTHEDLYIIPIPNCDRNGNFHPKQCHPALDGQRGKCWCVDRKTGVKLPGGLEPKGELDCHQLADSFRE

| Target | log2 fold change [1] | log2 fold change (volasertib) | log2 fold change [2] | log2 fold change (epoxomicin) | log2 fold change [3] | log2 fold change [4] | log2 fold change [5] | log2 fold change (rosiglitazone) | log2 fold change [6] | log2 fold change [7] |
| --- | --- | --- | --- | --- | --- | --- | --- | --- | --- | --- |
| KDM1A isoform 2 (UniProt O60341) | 0.135 | -0.028 | 0.06 | 0.101 | -0.053 | -0.111 | 0.006 | 0.099 | -0.001 | -0.091 |
| MAP1LC3B2 (UniProt A6NCE7) | -0.074 | -0.072 | 0.05 | 0 | -0.003 | 0.004 | 0 | 0.044 | -0.015 | 0.108 |
| MAPK12 (UniProt P53778) | -0.097 | 0.036 | -0.128 | 0.089 | 0.182 | -0.051 | 0.009 | -0.176 | -0.097 | -0.077 |
| LARP1 (UniProt Q6PKG0) | 0.098 | 0.071 | 0.047 | -0.034 | 0.061 | 0.016 | -0.054 | 0.014 | 0.131 | 0.025 |
| MAST4 (UniProt O15021) | -0.059 | -0.22 | 0.073 | 0.048 | 0.056 | -0.102 | -0.009 | 0.067 | -0.115 | -0.384 |
| IPO7 (UniProt O95373) | -0.248 (active) | -0.542 (active) | 0.067 | -0.007 | 0.008 | -0.038 | 0.051 | 0.067 | -0.011 | -0.248 (active) |
| MFGE8 (UniProt Q08431) | 0.061 | 0.362 | -0.007 | -0.003 | 0.063 | -0.057 | -0.103 | -0.092 | 0.114 | 0.098 |
| LIMD1 (UniProt Q9UGP4) | -0.055 | -0.245 (active) | 0.042 | -0.018 | 0.026 | 0.002 | 0.015 | 0.064 | -0.028 | -0.043 |
| INTS7 (UniProt Q9NVH2) | 0.035 | -0.313 | 0.1 | -0.029 | -0.119 | -0.1 | 0.038 | 0.033 | 0.069 | 0.3 |
| MFN1 (UniProt Q8IWA4) | -0.099 | -0.136 | -0.056 | 0.079 | 0.015 | -0.024 | -0.025 | 0.32 | -0.045 | -0.295 (active) |
| MAIP1 (UniProt Q8WWC4) | -0.086 | -0.098 | -0.023 | -0.068 | 0.034 | -0.015 | 0.026 | -0.001 | -0.052 | -0.396 (active) |
| MARCKS (UniProt P29966) | 0.035 | -0.027 | -0.091 | -0.044 | 0 | 0.268 (active) | -0.043 | 0.03 | -0.014 | 0.089 |
| MAPKAPK3 (UniProt Q16644) | -0.084 | 0.036 | 0.003 | 0.064 | 0.048 | 0.016 | -0.015 | 0.004 | -0.14 | -0.049 |
| LPCAT3 (UniProt Q6P1A2) | 0.146 | -0.026 | -0.008 | -0.005 | 0.062 | -0.063 | 0.087 | -0.042 | -0.093 | -0.202 |
| MAPK8 isoform 3 (UniProt P45983) | -0.112 | -0.249 | 0.003 | 0.117 | -0.036 | 0.006 | 0.004 | 0.095 | 0.013 | -0.054 |
| MAGEA9 (UniProt P43362) | -0.11 | -0.39 (active) | -0.057 | -0.044 | -0.05 | -0.088 | 0.044 | 0.038 | -0.084 | -0.116 |
| MAGI1 (UniProt Q96QZ7) | 0.041 | 0.031 | 0.026 | -0.045 | 0.005 | 0.012 | -0.041 | 0.016 | 0.014 | -0.011 |
| ILF2 (UniProt Q12905) | 0.277 | 0.281 | 0.029 | -0.186 | -0.018 | 0.2 | -0.053 | -0.099 | 0.16 | 0.352 |
| LEMD2 (UniProt Q8NC56) | -0.212 | -0.422 (active) | 0.034 | -0.002 | -0.02 | 0.028 | 0.091 | 0.023 | -0.006 | -0.338 (active) |
| KLHDC4 (UniProt Q8TBB5) | 0.091 | -0.342 | 0.012 | -0.026 | 0.036 | -0.064 | 0.065 | -0.012 | 0.075 | 0.158 |
| MAP3K7 (UniProt O43318) | -0.015 | -0.369 (active) | -0.008 | 0.018 | 0.032 | 0.043 | 0.046 | 0.079 | 0.079 | -0.093 |
| MAP4 (UniProt P27816) | 0.011 | 0.049 | -0.041 | -0.003 | 0.018 | -0.002 | -0.03 | -0.021 | -0.004 | 0.037 |
| LNPK (UniProt Q9C0E8) | 0.02 | 0.024 | -0.038 | -0.007 | -0.032 | 0.018 | -0.042 | 0.01 | 0.012 | 0.059 |
| IGFBP4 (UniProt P22692) | -0.22 | -0.07 | -0.092 | -0.187 | -0.045 | 0.173 | -0.049 | 0.13 | 0.023 | -0.033 |
| MEPCE (UniProt Q7L2J0) | -0.07 | -0.209 | 0.052 | -0.053 | 0.009 | -0.013 | 0.061 | -0.019 | 0.007 | -0.051 |
| MDC1 (UniProt Q14676) | 0 | -0.074 | -0.028 | 0.039 | -0.03 | 0.384 | 0.015 | 0.019 | 0.527 (active) | 0.069 |
